# Laboratory results taken from the supplement of paper PMC6555819.
# Experiments:
# Assay in all cases: PBM binding z-score (relative to random genomic background probes); higher = stronger binding; sequences stand for … in GC…GCGATTGACAGCGTAGAATGAAGG
# [1] = test system: FXR:RXRa (NR concentration 270 nM, RXRa partner concentration 90 nM)
# Method in brief: (§1)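 Regression normalization was applied to scanned fluorescence from custom Agilent 4×180K protein-binding microarrays. Before scanning, arrays were incubated 1 h with ligand-free nuclear receptor dimers, and binding was detected with antibodies against each partner (one per run). Binding z-scores use the random background probes as reference.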
# [2] = test system: LXRa:RXRa (NR concentration 270 nM, RXRa partner concentration 90 nM)
# Method in brief: as §1
# [3] = test system: LXRa homodimer (NR concentration 270 nM)
# Method in brief: as §1
# [4] = test system: LXRb:RXRa (NR concentration 270 nM, RXRa partner concentration 90 nM)
# Method in brief: as §1
# [5] = test system: LXRb homodimer (NR concentration 270 nM)
# Method in brief: as §1
# [6] = test system: PPARa:RXRa (NR concentration 270 nM, RXRa partner concentration 90 nM)
# Method in brief: as §1
# [7] = test system: PPARg:RXRa (NR concentration 180 nM, RXRa partner concentration 90 nM)
# Method in brief: as §1
# [8] = test system: PPARg:RXRa 270nM:90nM, anti-RXR (NR concentration 270 nM, RXRa partner concentration 90 nM)
# Method in brief: as §1
# [9] = test system: PPARg:RXRa 30nM:10nM, anti-RXR (NR concentration 30 nM, RXRa partner concentration 10 nM)
# Method in brief: as §1
# [10] = test system: PPARg:RXRa 90nM:30nM, anti-RXR (NR concentration 90 nM, RXRa partner concentration 30 nM)
# Method in brief: as §1
# [11] = test system: PPARg:RXRa DBDmut IVT, anti-RXR (DBD mutation: RXRa K156A/R161A, NR concentration 270 nM, RXRa partner concentration 90 nM)
# Method in brief: as §1
# [12] = test system: PPARg:RXRa IVT, anti-PPARg (NR concentration 270 nM, RXRa partner concentration 90 nM)
# Method in brief: as §1
# [13] = test system: PPARg DBDmut:RXRa IVT, anti-PPARg (DBD mutation: PPARg1 K132A/R137A, NR concentration 270 nM, RXRa partner concentration 90 nM)
# Method in brief: as §1
# [14] = test system: PPARg DBDmut IVT, anti-PPARg (DBD mutation: PPARg1 K132A/R137A, NR concentration 270 nM)
# Method in brief: as §1
# [15] = test system: PPARg homodimer (NR concentration 180 nM)
# Method in brief: as §1
# [16] = test system: PXR:RXRa (NR concentration 270 nM, RXRa partner concentration 90 nM)
# Method in brief: as §1
# [17] = test system: PXR homodimer (NR concentration 270 nM)
# Method in brief: as §1
# [18] = test system: RARa:RXR (NR concentration 270 nM, RXRa partner concentration 90 nM)
# Method in brief: as §1
# [19] = test system: RARa homodimer (NR concentration 270 nM)
# Method in brief: as §1
# [20] = test system: RARb:RXRa (NR concentration 270 nM, RXRa partner concentration 90 nM)
# Method in brief: as §1
Sequence,PBM binding z-score [1],PBM binding z-score [2],PBM binding z-score [3],PBM binding z-score [4],PBM binding z-score [5],PBM binding z-score [6],PBM binding z-score [7],PBM binding z-score [8],PBM binding z-score [9],PBM binding z-score [10],PBM binding z-score [11],PBM binding z-score [12],PBM binding z-score [13],PBM binding z-score [14],PBM binding z-score [15],PBM binding z-score [16],PBM binding z-score [17],PBM binding z-score [18],PBM binding z-score [19],PBM binding z-score [20]
CCTTCCGGGTCACTGACAGGTTATAGCATTTGGA,4.43,3.92,0.31,3.22,0.12,5.01,4.96,5.08,1.75,3.7,3.69,5.08,0.702,-0.286,2.37,3.71,0.125,4.23,0.725,3.78
ATATGTAGGTTATCGGGTCATTCAATTTGCGCAT,3.06,3.55,1.95,3.51,0.979,5.11,7.6,6.31,3.98,6.15,7.45,7.56,2.44,2.36,2.28,3.43,1.39,3.8,1.75,2.87
CTCGAAAGGTCGGTTGAGGTTAGTATACGGATAA,3.06,2.88,0.205,1.97,0.0146,2.81,0.316,1.21,0.186,0.845,-0.0127,0.923,0.234,-0.683,1.47,4.96,0.435,3.04,0.202,3.06
CCTAGTTGGTCAGGAGGACACACACCGGATATGA,0.321,0.0708,0.61,0.0444,0.0185,0.000867,1.08,0.072,-0.0757,-0.0104,0.664,1.14,-0.182,0.142,0.859,-0.126,0.473,0.228,1.7,1.4
TATACAGGGTCAAAGGCCCGAGTACGAATGTCGA,6.5,6.07,1.91,4.39,2,5.84,6.14,6.28,2.84,5.12,1.95,4.09,1.37,0.769,1.13,3.57,0.0932,4.41,0.102,4.33
AGTCAAAGTTCACTAGATAACGTAAGATTCAGCT,4.55,4.91,2.72,2.91,1.04,3.97,5.54,5.7,2.23,4.53,0.283,2.53,1.22,1.17,2.06,3.77,3.07,2.89,1.09,4.66
CCTTACGGGTCACCGACAGGTTATAGCATTTGGA,6.22,4.88,0.46,3.96,-0.223,5.69,6.3,5.64,2.16,4.6,2.51,4.22,0.292,0.016,3.32,4.11,-0.087,5.27,0.277,4.52
GATACAGGGTCAGTTAGAGGCCAGAGTATGGAAA,4.02,2.54,0.247,2.39,0.0768,3.64,2.24,2.27,0.448,1.45,1.02,1.82,0.545,0.433,2.89,2.85,1.17,3.86,0.673,3.77
ATCGAAAGGTCGCGAGGTGAGTATACAGAAAGGC,5.31,4.1,-0.00351,3.19,-0.0982,5.26,4.54,4.93,1.89,3.56,0.5,3.13,1.02,0.918,1.25,3.33,0.012,4.35,0.464,4.48
TCATATAGGAAATACAGGTGAAAGTCGGCATCTA,1.36,1.32,0.335,1.27,0.00276,1.6,1.1,2.77,4.7,3.66,3.01,1.27,1.58,0.426,1.31,0.596,0.578,0.964,1.97,0.372
GGTGCTAGGTCAGGTTGGTCAGCTAACGGGTACG,1.56,1.33,0.61,1.09,0.134,1.71,1,1.8,0.315,1.35,2.64,3.08,-0.502,-0.0479,1.8,0.63,0.481,1.2,1.12,3.56
CCTGCTAGGTCAATGGTGAGCTAAAGCAGCTCGC,2.56,1.58,-0.54,0.808,-0.0982,2.57,2.46,2.99,1.2,2.5,4.2,3.22,-0.736,-0.744,0.822,0.37,-0.961,1.09,-0.333,3.51
TAGCCTAGGTCATTCAGGGGCCAATATAGAAAGC,4.5,4.59,1.12,3.78,1.21,3.97,2.41,2.82,0.793,1.51,1.85,2.85,0.373,1.2,2.49,3.08,0.116,4.05,0.318,3.93
CCTATTAGTTGACCATAAGGGCACCCGAAGCTCG,0.765,0.567,0.422,0.491,0.755,0.457,0.534,0.375,0.138,0.172,-0.198,0.504,0.132,0.825,1.88,0.521,0.781,0.981,1.56,1.2
